Measurements taken from the supplement of paper PMC6555819.

Assays:
Experiment in all cases: PBM binding z-score (relative to random genomic background probes); higher = stronger binding; sequences stand for … in GC…GCGATTGACAGCGTAGAATGAAGG
[1] = system: PPARg:RXRa DBDmut IVT, anti-RXR (DBD mutation: RXRa K156A/R161A, NR concentration 270 nM, RXRa partner concentration 90 nM)
In short: (§1)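 On custom Agilent 4×180K arrays, double-stranded probes with 34-nt variable regions carried direct-repeat seeds, single-nucleotide variants, half-site ablations or random human genomic background. Ligand-free nuclear receptor dimers were applied for 1 h, and binding was read with antibodies against each partner (one per run). Binding z-scores come from regression-normalized fluorescence, with the random background probes as reference.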

[2] = system: PPARg:RXRa IVT, anti-PPARg (NR concentration 270 nM, RXRa partner concentration 90 nM)
In short: as §1

[3] = system: PPARg DBDmut:RXRa IVT, anti-PPARg (DBD mutation: PPARg1 K132A/R137A, NR concentration 270 nM, RXRa partner concentration 90 nM)
In short: as §1

[4] = system: PPARg DBDmut IVT, anti-PPARg (DBD mutation: PPARg1 K132A/R137A, NR concentration 270 nM)
In short: as §1

[5] = system: PPARg homodimer (NR concentration 180 nM)
In short: as §1

[6] = system: PXR:RXRa (NR concentration 270 nM, RXRa partner concentration 90 nM)
In short: as §1

[7] = system: PXR homodimer (NR concentration 270 nM)
In short: as §1

[8] = system: RARa:RXR (NR concentration 270 nM, RXRa partner concentration 90 nM)
In short: as §1

[9] = system: RARa homodimer (NR concentration 270 nM)
In short: as §1

[10] = system: RARb:RXRa (NR concentration 270 nM, RXRa partner concentration 90 nM)
In short: as §1

Row | Sequence | PBM binding z-score [1] | PBM binding z-score [2] | PBM binding z-score [3] | PBM binding z-score [4] | PBM binding z-score [5] | PBM binding z-score [6] | PBM binding z-score [7] | PBM binding z-score [8] | PBM binding z-score [9] | PBM binding z-score [10]
1 | TCATATAGGTAAATGCTAGGTGAAAGACCGATCT | 3.73 | 2.45 | 1.16 | 1.31 | 1.02 | 0.594 | 0.174 | 0.931 | 0.867 | 0.44
2 | ATATGTAGGTTACATTCGGGTCATTCAGGCTATG | 7.46 | 7.26 | 5.28 | 2.88 | 2.4 | 3.85 | 3.72 | 3.65 | 1.02 | 2.32
3 | ATTTGTAGGTTAAGGGTCATTCAGGTTGGTTCGC | 6.4 | 7.15 | 4.62 | 2.85 | 7.55 | 5.87 | 3.82 | 6.91 | 4.5 | 3.9
4 | AATACAGGGTCATCGTAGGCCAAAGTACGCACAG | 2.81 | 4.06 | 3.81 | 2.62 | 3.47 | 5.59 | 1.03 | 5.27 | 1.3 | 4.29
5 | CGTCCAAGGTCATAGGTGGTCAGTGAAGACAGAT | 2.96 | 3.73 | 0.259 | -0.648 | 2.54 | 4.5 | 1.58 | 5 | 1.26 | 4.89
6 | AGAATGAGGTTATACGTAGCTCAGGGAAGAAAGT | 3.72 | 1.8 | 0.808 | 0.83 | 0.431 | 0.653 | 0.0212 | 1.15 | 0.35 | 1.11
7 | AGTCAAAGTTCATCTAGGTAAAGTAAGATATGCT | 1.06 | 3.88 | 1.43 | 0.713 | 3.61 | 5.45 | 7.79 | 4.38 | 2.12 | 5.22
8 | CGTCCAAGGTCAGCAGGTCCGTGAAAGCGACGTG | 2.55 | 2.38 | -0.178 | -1.09 | 1.99 | 2.47 | 0.631 | 3.08 | 0.18 | 4.86
9 | TCTCGCAGGACACGAAGGTCAGAGCTTTCCAGAG | 1.49 | 0.67 | -1.01 | -1.42 | 0.787 | 1.44 | -0.0691 | 1.81 | -0.422 | 2.74
10 | CTCGAAAGGTCGTGCTCGGGTGAGTATACCAAAC | 0.705 | 1.72 | 0.595 | -0.339 | 1.58 | 3.15 | -0.25 | 4.22 | -0.17 | 3.98
11 | ACTATCAGTTGACTTAGGGCAACCGATACGACGC | -0.371 | 0.386 | 0.456 | 0.545 | 0.231 | -0.0461 | 0.241 | 0.465 | 0.08 | 0.877
12 | ATATGTAGGTTACATCCGGGTCATTCACGCTATG | 7.63 | 7.57 | 6.55 | 5.07 | 5.81 | 4.01 | 1.48 | 4.11 | 1.52 | 2.41
